According to PubChem BioAssay (NCATS):
Records with an inconclusive call do not appear. Activity calls are given as the source filed them. Unless noted, calls follow the shape of the dose curve; as a rule, active = well fitted cell-killing curve with a large enough effect; inconclusive = small, poorly fitted or top-dose-only effect; inactive = flat fitted curve, though single readings scatter.

Experiments:
[1] = Cell Viability - LYMP2-018 (AID 985);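 also: compound exposure lasted 24 hr at 37 °C; nearly all actives have a fitted effect of over 50% in size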
Method in brief: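 Luminescent ATP signal (CellTiter-Glo, read after 30 min at room temperature) reports viable cells after 24 hr compound treatment at 37 C. Concentration-response data were fitted to the standard Hill equation for AC50.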

[2] = Cell Viability - LYMP2-024 (AID 988); also: nearly all actives have a fitted effect of over 60% in size
Method in brief: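 Steps: seed 2500 cells/well, 5 hr 37 C; add compound, 24 hr 37 C; add CellTiter-Glo, 30 min room temperature; read luminescence. AC50 derived by Hill modelling of concentration-dependent ATP loss.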

[3] = Cell Viability - LYMP2-026 (AID 989);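 also: cells exposed to compound for 24 h at 37 °C; nearly all actives have a fitted effect of over 50% in size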
Method in brief: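 Luminescent ATP signal (CellTiter-Glo, 30 min room temperature) measures viable lymphoblastoid cells after 24 hr compound treatment at 37 C. Decreased ATP reflects acute toxicity; AC50 values come from Hill-equation modeling.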

[4] = Cell Viability - LYMP1-002 - Assay at 24 hr (AID 993)
Method in brief: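 Cells plated 2500/well, 5 hr 37 C; compounds added, 24 hr 37 C; CellTiter-Glo added, 30 min RT; luminescence read. Tetraoctylammonium bromide positive control. Hill-equation AC50.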

[5] = Cell Viability - LYMP1-002 - Assay at 40 hr (AID 994); also: nearly all actives have a fitted effect of over 60% in size
Method in brief: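 Luminescent ATP signal served as the viability readout, with decreases taken as toxicity. Cells were treated with compounds across a concentration range for 40 hours at 37 C, and AC50 values came from standard Hill modeling.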

[6] = NCATS anti-infectives library activity on HEK293 viability as a counter-qHTS vs the C. elegans viability qHTS (AID 1745854);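 also: HEK293 cells exposed to compounds for 24 hr before the viability read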
Method in brief: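 Compounds were acoustically plated (several concentrations, 1:5, final up to 41.7 uM), then 1500 HEK293 cells added per well and incubated 24 hr at 37C, 5% CO2. CellTiter-Glo was added and luminescence read after 10 min.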

[7] = NCATS anti-infectives library activity on the primary C. elegans qHTS viability assay (AID 1745855; calls by dose curve)
Method in brief: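 Viability read-out is GFP fluorescence of PE254-GFP-FLuc C. elegans, measured by laser cytometry (488 nm) at day 0, 3 and 7. Ten L1 worms per well were incubated 7 days at 21 °C with compounds and bacterial capsules in S medium.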

Measured: Potency

CC(C)(c1ccc(OCC2CO2)cc1)c1ccc(OCC2CO2)cc1 (configuration not stated)
not listed: [6] | [7]
inactive: all other assays above

O=NN1CCCC1c1cccnc1 (configuration not stated)
inactive: [6] | [7]
